Screening results as filed in PubChem BioAssay.
Shown are actives, neighbours in structure and some others; about 1.8% of the full set was active somewhere.
Six1-Eya2 blk: inhibitors of human Six1/Eya2 interaction; AlphaScreen GST-Six1/His-Eya2 binding, biochemical; active compounds read low; Q15475+O00167; activity change, % (no concentration beside the values); 360,000 tested, 0.56% active
Target sequence (O00167 whole entry, looked up): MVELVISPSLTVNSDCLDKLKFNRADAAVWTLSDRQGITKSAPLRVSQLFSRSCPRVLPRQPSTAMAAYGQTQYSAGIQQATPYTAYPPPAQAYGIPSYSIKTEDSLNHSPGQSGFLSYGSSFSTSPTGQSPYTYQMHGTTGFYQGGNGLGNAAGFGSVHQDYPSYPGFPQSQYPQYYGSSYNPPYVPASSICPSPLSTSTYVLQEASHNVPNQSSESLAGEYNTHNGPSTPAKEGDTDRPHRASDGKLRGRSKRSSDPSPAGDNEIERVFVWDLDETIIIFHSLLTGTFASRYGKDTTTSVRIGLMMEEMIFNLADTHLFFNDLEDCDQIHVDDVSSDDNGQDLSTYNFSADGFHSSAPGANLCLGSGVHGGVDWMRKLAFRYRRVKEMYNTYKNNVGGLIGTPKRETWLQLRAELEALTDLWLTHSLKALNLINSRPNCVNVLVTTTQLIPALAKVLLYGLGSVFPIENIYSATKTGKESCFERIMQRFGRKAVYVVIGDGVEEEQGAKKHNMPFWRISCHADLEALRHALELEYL
Target sequence (Q15475 whole entry, looked up): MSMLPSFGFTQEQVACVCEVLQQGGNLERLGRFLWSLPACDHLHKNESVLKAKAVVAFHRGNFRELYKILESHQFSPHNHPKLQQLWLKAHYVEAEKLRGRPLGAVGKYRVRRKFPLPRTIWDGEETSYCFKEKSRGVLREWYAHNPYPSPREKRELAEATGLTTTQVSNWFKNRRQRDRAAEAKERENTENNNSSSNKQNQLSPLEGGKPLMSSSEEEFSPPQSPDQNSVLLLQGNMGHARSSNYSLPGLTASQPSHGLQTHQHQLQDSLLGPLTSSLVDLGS
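Homogeneous AlphaScreen proximity assay pairing GST-Six1 with His-tagged Eya2 (added as 5X mix: 250 nM and 500 nM) in 50 mM Tris pH 8.0, 300 mM NaCl, 1 mM TCEP. Glutathione donor and nickel acceptor beads; 1 h, 37 °C, dark.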
PI4K2A inh: blocks human PI4K2A kinase activity. Q9BTU6. purified PI4K2A, ADP-Glo luminescence, 1 h; active compounds read low. activity change, negative = inhibition, % at 76.9 µM. 420,000 tested, 0.13% active. AID 1346378; in the data active = activity change below about -50%; inconclusive = mostly about -30% to -49%
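ADP-Glo luminescence measured ADP generated by PI4K2A enzyme (4 ug/mL before mixing) with 1.2 mM PI substrate (pre-mix) and 300 microM ATP (pre-mix). Tris pH7.5 buffer with MgCl2, Triton X-100; 1 h reaction at ambient temperature.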
CtBP-E1A inh: CtBP/E1A binding inhibition | AlphaScreen GST-E1A/His-CtBP binding, 1536-well; active compounds read low | activity change, % (test concentration not listed) | 340,000 tested, 0.49% active
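Protein mix (5X: 125 nM each GST-E1A, His-CtBP) was incubated with pinned compound 2 h at 37 deg C in dark, in 50 mM Tris pH 8.0 buffer with 300 mM NaCl. Glutathione donor and nickel acceptor beads followed; AlphaScreen signal read after 1 h.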
Akt phos inh: Akt phosphorylation inhibition. AID 651550. 360,000 tested, 0.32% active. Neuro2A IGF-stimulated pAkt S473 HTRF, 20 min; active compounds read low. activity change, % for hits at 50 µM; in the data active = activity change below about -80%; inconclusive = mostly about -51% to -80%
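Neuro2A cells in DMEM with 0.5% FBS, overnight at 37 deg C, given compound at single 50 µM final, then IGF (6 nM final) for 20 min at 37 deg C. Lysed; phospho-Akt Ser473 by HTRF after 24 h, 665/615 ratio.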
PI5P4K alpha inh: blocks human PI5P4K alpha kinase activity; P48426; PI5P4Kalpha enzyme, ADP-Glo luminescence, 60 min; active compounds read low; max response, %; 330,000 tested, 1.2% active; AID 652105; active = max response of -50% or lower; inconclusive = between -30% and -50%; inactive = -30% or higher; note: value at the top dose of about 77 µM
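ADP-Glo luminescence end-point read after a 60 min room-temperature kinase reaction of PI5P4Kalpha plus substrate, initiated with ATP at 5 microM final. Buffer: 0.038 M HEPES pH 7.4, EGTA, 0.1% CHAPS, 5% DMSO.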
ADP-Glo interf: counter-screen for PI5P4K inhibitors: ADP-Glo detection interference, no enzyme. ADP-Glo detection counter-screen, luciferase luminescence, no enzyme. 1,100 tested, under 10 active. shares compounds with PI5P4K alpha inh. Potency, µM (highest dose often 76.9 µM), actives largely listed as inhibitors; active = well fitted curve in the direction sought with a large enough effect; inconclusive = small, poorly fitted or top-dose-only effect, or another doubt; inactive = no such curve, though single readings can be large or run the other way
A number is an active result; n = inactive; u = inconclusive; x = no result shown. Cut-off read from the data, not from the text of the source, unless noted: active = activity change below about -65%; inconclusive = mostly about -30% to -63%; inactive = weaker than that.

SMILES	Six1-Eya2 blk	PI4K2A inh	CtBP-E1A inh	Akt phos inh	PI5P4K alpha inh	others
CCCCCCCCc1ccc(O)cc1	n	n	n	x	n
CCN1C(=O)/C(=C/c2ccc3c(c2)CCN3CCCCl)C(=O)NC1=S	n	n	n	n	-72.9
CCCCCCCCn1sccc1=O	n	n	n	n	-77.5
O=C(C[N+]12CCN(CC1)CC2)NCCc1ccc(Cl)cc1Cl	n	n	n	n	n
CCCCCn1c(=O)c(C(=O)Nc2ccccc2S(N)(=O)=O)c(O)c2ccccc21	n	n	n	n	-52.9	ADP-Glo interf=n
COC(=O)C1=C(c2ccc(OC)c(OC)c2)C[C@@H]2CC[C@H]1N2C(=O)NCCOc1ccccc1	n	n	n	n	n
O=C(N/N=C/c1c(O)n(CCC2=CCCCC2)c(=O)[nH]c1=O)c1ccccc1	u	n	u	n	-60.4
Nc1ccccc1N=Cc1c(O)n(CCC2=CCCCC2)c(=O)[nH]c1=O	n	n	n	-115.5%	n
CN(C)CCN=Cc1c(O)n(CCC2=CCCCC2)c(=O)[nH]c1=O	n	n	n	x	x
O=c1[nH]c(=S)n(CCC2=CCCCC2)c(O)c1C=NCCCn1ccnc1	n	n	n	n	n
O=C(N/N=C/c1c(O)n(CCC2=CCCCC2)c(=S)[nH]c1=O)c1ccccc1	n	n	n	n	-58.8
CCCNC(=O)N1[C@H]2CC[C@@H]1C(C(=O)OC)=C(c1ccc(OC)c(OC)c1)C2	n	n	n	n	-84.6	ADP-Glo interf=n
O=c1[nH]c(=O)n(CCC2=CCCCC2)c(O)c1C=Nc1cccc(F)c1	n	n	n	n	x
CC(C)NCC(O)c1ccc(C2CCCC2)cc1 (stereo unspecified)	n	n	n	n	n	ADP-Glo interf=n
Cc1ncc([N+](=O)[O-])n1CCOc1nonc1N	n	n	x	n	n
CCOC(=O)C1=C(N)OC2=C(C(=O)CCC2)C12C(=O)N(C)c1ccccc12 (stereo unspecified)	n	n	n	n	n
COc1ccc(CN2CCN(Cc3ccccc3F)CC2)cc1	n	n	n	n	n
